Measurements: PubChem BioAssay AID743446 (Broad Institute, 2014)
Results with a measured potency or affinity are listed apart. Active and inactive are the calls of the source. The rule behind the calls is not given here.

Test: HEK293 cell cytotoxicity, dose response, cytotoxicity control, plate reader, cherry-picked samples (AID 743446)
Conditions: hits give low values; at 26 µM unless noted

| Structure (SMILES) | max activity |
| --- | --- |
| Cc1ccc(-c2nc(-c3ccncc3)no2)c(Cl)c1 | 10% [at 1.6 µM] (inactive) |
| Cc1csc(NC(=O)c2ccc(OCC3CCCO3)cc2)n1 (centres undefined) | 28.1% [at 3 µM] (inactive) |
| Cc1ccc(NC(=O)c2ccc3c(c2)OCCO3)cc1C | 32.4% [at 0.38 µM] (inactive) |
| Cc1ccc2nc(-c3ccccc3)nn2c1 | 68.6% [at 3 µM] (inactive) |
| CN(C)c1ccc(C2NC(=O)c3ccccc3N2)cc1 (centres undefined) | 20.5% [at 0.1 µM] (inactive) |
| O=C(c1ccc(F)cc1)N1CC(=O)N2[C@@H](CO)[C@@H](c3ccc(C#CC4CCCC4)cc3)[C@@H]2C1 | 32.7% [at 6 µM] (inactive) |
| O=c1c2c(nc3cc(-c4ccc(F)cc4)[nH]n13)CCCC2 | -12.8% (inactive) |
| CCn1c2ccccc2c2cc(CNCc3ccc(OC)cc3OC)ccc21 | -98.9% (inactive) |
| O=C(O)c1cccc(-c2noc(-c3cccc(Cl)c3)n2)c1 | 9.55% (inactive) |
| COCCn1c(C)cc(C(=O)CSc2nnc3ccccn23)c1C | -15% [at 6 µM] (inactive) |
| CO[C@@H]1CN(C)C(=O)c2ccc(NC(=O)C3CC3)cc2OC[C@@H](C)NC[C@@H]1C | 12% [at 3 µM] (inactive) |
| CCCCCc1ccc(-c2ccc(C(=O)O)cc2)nc1 | 34.4% [at 0.8 µM] (inactive) |
| CC(C)CCNC(=O)C(c1ccc(O)cc1)N(Cc1cccs1)C(=O)C1COc2ccccc2O1 (centres undefined) | -16.3% (inactive) |
| O=C(Nc1ccc(Cl)cc1)Nc1cccc(C(=O)O)c1 | -10.1% (inactive) |
| CC1CCCN(c2ncnc3c2cnn3-c2ccccc2)C1 (centres undefined) | -23.6% [at 12 µM] (inactive) |
| O=C(C[C@H]1CC[C@H](NS(=O)(=O)c2cccc(F)c2)[C@@H](CO)O1)N1CCCCC1 | 20.1% [at 0.05 µM] (inactive) |
| C[C@H](CO)N1C[C@H](C)[C@@H](CN(C)CC2CCOCC2)Oc2ncc(Br)cc2C1=O | 4.11% (inactive) |
| C[C@@H]1CN([C@@H](C)CO)C(=O)c2cc(NS(=O)(=O)c3ccc(F)cc3)ccc2O[C@H]1CN(C)Cc1ccc(-c2ccccc2)cc1 | -27.1% (inactive) |
| CCCc1ccc(-c2ccc(F)c(N)c2)nc1 | -20.7% [at 12 µM] (inactive) |
| Cc1ccccc1N=CC1=C(O)c2ccccc2C1=O | 12.1% [at 0.05 µM] (inactive) |
| Cc1cnc(NC(=O)COc2ccccc2Cl)s1 | 11.6% (inactive) |
| Cc1ccccc1C(=O)Nc1ccc2c(c1)OCCO2 | -9.3% [at 0.05 µM] (inactive) |
| COc1ccc(NC(=O)N(C)C[C@@H]2OCCCC[C@H](C)Oc3ccc(NC(=O)NC4CCCCC4)cc3C(=O)N([C@H](C)CO)C[C@@H]2C)cc1 | 7.92% [at 0.195 µM] (inactive) |
| Cc1cc(C)c(C)c(S(=O)(=O)N2CCN(c3ncnc4ccccc34)CC2)c1C | 62% [at 1.6 µM] (inactive) |
